Reference: PubChem BioAssay (NCI)
About 83,000 compounds went through this panel and 20% of them were active in at least one assay; those are over-represented in the sample as a whole.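 96-well plates, one dose, 48 hours. Percent growth reported; active if below 10.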 A number with no mark means an inactive call. Calls of active or inactive are those of the source.

How the values were obtained:
Assay in all cases: NCI-60 one-dose screen, 48 h (100 = growth as untreated, 0 = no growth, -100 = all killed)
[1] = test system: MOLT-4 leukemia; settings: 10 µM
[2] = test system: SR leukemia; settings: 10 µM
[3] = test system: RPMI-8226 leukemia; settings: 10 µM
[4] = test system: OVCAR-8 ovarian; settings: 10 µM
[5] = test system: OVCAR-5 ovarian; settings: 10 µM
[6] = test system: OVCAR-4 ovarian; settings: 10 µM
[7] = test system: SK-OV-3 ovarian; settings: 10 µM
[8] = test system: IGROV1 ovarian; settings: 10 µM
[9] = test system: OVCAR-3 ovarian; settings: 10 µM
[10] = test system: NCI/ADR-RES ovarian; settings: 10 µM
[11] = test system: T-47D breast; settings: 10 µM
[12] = test system: BT-549 breast; settings: 10 µM
[13] = test system: MDA-MB-435 melanoma; settings: 10 µM
[14] = test system: SW-620 colon; settings: 10 µM
[15] = test system: MCF7 breast; settings: 10 µM unless noted
[16] = test system: HCT-116 colon; settings: 10 µM
[17] = test system: HCC-2998 colon; settings: 10 µM
[18] = test system: KM12 colon; settings: 10 µM
[19] = test system: HS 578T breast; settings: 10 µM

Structure (SMILES) | growth [1] | growth [2] | growth [3] | growth [4] | growth [5] | growth [6] | growth [7] | growth [8] | growth [9] | growth [10] | growth [11] | growth [12] | growth [13] | growth [14] | growth [15] | growth [16] | growth [17] | growth [18] | growth [19]
[Cl][Hg][c]1ccc(Cl)s1 | -11.5% (active) | -17.1% (active) | 18.5% | 60% | 28.2% | 11.2% | 98.2% | 26.2% | -78.7% (active) | 57.1% | -68.5% (active) | 14.2% | 4.96% (active) | -26.9% (active) | -37.1% (active) | 15.8% | 111% | 91.1% | –
Oc1c(I)cc(I)cc1I | 98.9% | 101% | 94% | 101% | 98.6% | 104% | 109% | 112% | 124% | – | 103% | – | 113% | 107% | 95.4% | – | – | 110% | 119%
O=[N+]([O-])/C=C\c1ccc2c(c1)OCO2 | 75.9% | 34.4% | 10.2% | 89.9% | 91.5% | 76.9% | 101% | 27.6% | 85.7% | 98.5% | 75.3% | 91.7% | – | 43.2% | -10.9% (active) | -20% (active) | 52.6% | 38.3% | 87.4%
[Cl][Hg][c]1ccc2ccccc2c1 | -1.79% (active) | -38% (active) | -11.1% (active) | -43.9% (active) | -13.7% (active) | -89.7% (active) | 2.89% (active) | -76.6% (active) | -97.8% (active) | 63.9% | -56.8% (active) | -99% (active) | – | -92.4% (active) | -61.5% (active) | -100% (active) | -49% (active) | 1.74% (active) | 2.36% (active)
CN(C)CC1(N)C(=O)NC(=O)NC1=O | 99% | 101% | 100% | 105% | 97.8% | 103% | 98.2% | 108% | 113% | 107% | 89.4% | 111% | 103% | 106% | 90.9% | 92.9% | 99.4% | 101% | –
N#CCc1ccccc1 | 97.9% | 104% | 101% | 105% | 101% | 94.6% | 98.4% | 115% | 111% | 103% | 103% | 91.7% | 110% | 100% | 97.7% | 102% | 106% | 111% | –
COc1ccccc1[As]=[As]c1ccccc1OC (stereo not drawn) | -9.7% (active) | -2.26% (active) | -15.1% (active) | -83.1% (active) | -93.2% (active) | -85.1% (active) | -99.7% (active) | -76.9% (active) | -93.3% (active) | -72% (active) | -47.2% (active) | -91.9% (active) | -73.2% (active) | -66.3% (active) | -38.3% (active) | -71.3% (active) | -98.2% (active) | -81.8% (active) | –
